From PubChem BioAssay (EPA / NIEHS)
Records with an inconclusive call do not appear. Where a structure was tested more than once in an assay, its records may differ in their call. Active and inactive are the calls of the source. Rule for the calls: active = hit-call score of the fitted dose curve at least 0.9, where 1 is the maximum; inconclusive = response in the unintended direction; inactive = score below 0.9.

Target: human Peroxisome Proliferator-activated Receptor alpha (PPARa), PPARA (gene 5465) (UniProt Q07869)
Sequence (Q07869 whole entry, looked up): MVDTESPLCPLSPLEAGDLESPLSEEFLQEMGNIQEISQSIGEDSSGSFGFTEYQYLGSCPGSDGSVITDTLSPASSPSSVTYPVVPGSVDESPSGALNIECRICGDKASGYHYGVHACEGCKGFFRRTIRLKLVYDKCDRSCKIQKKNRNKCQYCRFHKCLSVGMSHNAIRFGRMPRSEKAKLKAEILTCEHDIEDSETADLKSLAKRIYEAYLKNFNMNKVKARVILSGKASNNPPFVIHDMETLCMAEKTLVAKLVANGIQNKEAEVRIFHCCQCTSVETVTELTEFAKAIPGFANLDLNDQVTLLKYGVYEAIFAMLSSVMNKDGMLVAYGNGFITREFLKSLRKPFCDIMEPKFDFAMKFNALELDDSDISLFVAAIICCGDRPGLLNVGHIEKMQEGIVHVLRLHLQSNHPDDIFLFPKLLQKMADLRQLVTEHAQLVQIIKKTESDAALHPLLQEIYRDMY
Test: ATG_PPARa_TRANS: Attagene TRANS-FACTORIAL HepG2 Assay for human Peroxisome Proliferator-activated Receptor alpha (PPARa) (AID 2283001);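 for AC50: potency for gain of reporter signal over DMSO so agonist or activator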
Procedure: ATG_TRANS is a cell-based, multiplexed-readout assay that uses HepG2, a human liver cell line, with measurements taken at 24 hours after chemical dosing in a 24-well plate.ATG_PPARa_TRANS is one of 30 assay component(s) measured or calculated from the ATG_TRANS assay. It is designed to make measurements of mRNA induction, a form of inducible reporter, as detected with fluorescence intensity signals by Reverse transcription polymerase chain reaction (RT-PCR) and Capillary electrophoresis technology.Data from the assay component ATG_PPARa_TRANS was analyzed into 1 assay endpoint. This assay endpoint, ATG_PPARa_TRANS, was analyzed in the positive analysis fitting direction relative to DMSO as the negative control and baseline of activity. Using a type of inducible reporter, measures of mRNA for gain-of-signal activity can be used to understand the reporter gene at the transcription factor-level as they relate to the gene PPARA. Furthermore, this assay endpoint can be referred to as a primary readout, because this assay has produced multiple assay endpoints where this one serves a reporter gene function. To generalize the intended target to other relatable targets, this assay endpoint is annotated to the nuclear receptor intended target family, where the subfamily is non-steroidal.
Human liver HepG2 cells are transiently transfected with multiple reporter transcription units (MRTUs) in 6-well plates using FuGene 6 reagent (Roche; 3 ml FuGene/1 mg DNA). The MRTU constructs are regulated by a cis-regulating element (promoter). […] A major difference between the CIS and TRANS system is that in CIS activities of endogenous TFs are measured, whereas the TRANS assay evaluates changes in activities of exogenous, chimeric NR-Gal4 proteins. […] At the end of 24 hour incubation, total RNA was isolated using TriZol reagent (Invitrogen). The isolated RNA is then reverse-transcribed using oligo(dT) primer and Mo-MLV reverse transcriptase (Invitrogen) with DNAse I (Ambion) treatment for 30 min. The one-tenth of the produced cDNA was amplified by PCR using Taq DNA polymerase (Invitrogen) and two reporter sequence-specific primers. The PCR products were fluorescently labeled by primer extension with 6-arboxyfluorescein (6-FAM) 5'-labeled reporter sequence-specific primer (2 min at 95 C, 20 s at 68 C and 10 min at 72 C) and these products were digested with 5U of HpaI (New England Biolabs) for 2h at 37 C. The fragments were purified using Qiaquick PCR columns (Qiagen), analyzed on an ABI 3130xL genetic analyzer (Applied Biosystems) with peak positions identified by using a set of X-rhodamine (ROX)-labeled MapMarker1000 molecular weight standards (BioVentures). The raw capillary electrophoresis data was processed using Attagraph software (Attagene).

Compound	outcome	AC50
C=CC(Cl)CCl (stereo not given)	inactive	–
O=C1C=CC(=O)c2ccccc21	inactive	–
Brc1ccc(Oc2c(Br)cc(Br)cc2Br)c(Br)c1	inactive	–
O=c1oc2ccccc2c(O)c1C(CC(O)c1ccc(-c2ccc(Br)cc2)cc1)c1ccccc1 (stereo not given)	inactive	25.3 µM (active)
O=C(Cc1ccccc1)OCCc1ccccc1	inactive	–
Oc1ccc(Cc2ccc(O)cc2)cc1	inactive	–
OC[P+](CO)(CO)CO	inactive	–
CNC(=O)CSP(=O)(OC)OC	inactive	–
CCCCC(CC)C(=O)Cl (stereo not given)	inactive	–
C=CC(=O)OCC(COC(=O)C=C)(COC(=O)C=C)COC(=O)C=C	–	100 µM (active)
CC(C)O.CC(C)O.OCCN(CCO)CCO.OCCN(CCO)CCO.[Ti]	inactive	–
NC(=O)c1ccc(N)nc1	inactive	–
Cc1cc(Cl)ccc1O	inactive	–
O=CCCl	inactive	–
O=C(O)CC(O)(CC(=O)O)C(=O)O	inactive	–
O=C1c2ccccc2C(=O)C1C(=O)C(c1ccccc1)c1ccc(Cl)cc1 (stereo not given)	inactive	–
Nc1nc(N)nc(Cl)n1	inactive	–
CN(C)CCN(C)C	inactive	–
CCCSP(=S)(OCC)Oc1ccc(Cl)cc1Cl (stereo not given)	inactive	–
O=S(=O)(F)C(F)(F)C(F)(F)C(F)(F)C(F)(F)F	inactive	–

Compound	outcome	AC50
CCCCCCCCCCCCBr	inactive	–
O=C(O)C1(c2ccc3c(c2)OC[C@H](Cc2ccc(-c4ccccc4)cc2)[C@H]3O)CCCC1	–	11 µM (active)
CCOP(=S)(OCC)SCSc1cc(Cl)ccc1Cl	inactive	–
C[C@H]1C(=O)O[C@@H]2CCN3CC=C(COC(=O)[C@](C)(O)[C@]1(C)O)[C@H]23	inactive	–
OCCN(CCO)CCO	inactive	–
CCCCOC(=O)COC(=O)c1ccccc1C(=O)OCCCC	inactive	–
COP(=S)(OC)Oc1cc(Cl)c(I)cc1Cl	–	38 µM (active)
O=NN1CCOCC1	inactive	–
OCCCCO	inactive	–
Cl[C@H]1OCCO[C@@H]1Cl	inactive	–
N#Cc1ccncc1	inactive	–
CCNc1nc(NCC)nc(SC)n1	inactive	–
Oc1c(Br)cc(Br)cc1Br	–	13.3 µM (active)
C[C@]12CC[C@@H](O)C[C@@H]1CC[C@@H]1[C@@H]2CC[C@]2(C)C(=O)CC[C@@H]12	inactive	–
N#Cc1ccccc1N	inactive	–
O=[N+]([O-])c1cccc2ccccc12	inactive	–
Cc1ccc2nc3sc(=O)sc3nc2c1	inactive	–
C#CCOC(=O)/C=C(C)/C=C/CC(C)CCCC(C)C (stereo not given)	–	14.9 µM (active)
O=c1[nH]c(=O)n(Cl)c(=O)n1Cl	inactive	–
